# Source: PubChem BioAssay AID1053118 (Broad Institute, 2014)
# Results with a measured potency or affinity are listed apart. The source made the active and inactive calls.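 Rule for the calls: active = fitted half-maximal concentration for ATP signal loss at most twice the top valid dose; inconclusive = flat curve between -70 and -30%, or an invalid fit; inactive = flat within ±30%, wrong direction, or potency past limit.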
# Experiment: viability loss in HepG2 hepatoma cells – cell-based, cherry-picks, set 5, cytotoxicity control, dose response (AID 1053118)
# Settings: ATP luminescence, 72 h; series mostly up to 26 µM
row,Compound,outcome
1,Cc1ccc(S(=O)(=O)N2CC[C@@H]3[C@@H](CO)Nc4ccc(-c5cccc(C(=O)N(C)C)c5)cc4[C@@H]32)cc1,inactive
2,CN(C)C(=O)c1ccc(-c2ccc3c(c2)[C@H]2[C@H](CCN2C(=O)c2ccc(F)cc2)[C@H](CO)N3C)cc1,inactive
3,C[C@@H]1CN([C@@H](C)CO)C(=O)c2cc(NC(=O)CCCN(C)C)ccc2O[C@@H]1CN(C)Cc1ccc(-c2ccccc2)cc1,inactive
4,CN(C)C(=O)c1ccc(-c2ccc3c(c2)[C@@H]2[C@@H](CCN2C(=O)c2ccc(F)cc2)[C@H](CO)N3C)cc1,inactive
5,NC(=O)C1=C[C@H](c2coc3ccccc3c2=O)C[C@H](OCCCCO)O1,inactive
6,O=C(CC1Nc2ccccc2NC1=O)Nc1ccc2c(c1)OCO2 (stereo not given),inactive
7,S=C(NCC1CCCO1)Nc1ccc(Cl)cc1Cl (stereo not given),inactive
8,Cc1cccc(N2CCN(S(=O)(=O)c3cn(C)cn3)CC2)c1C,inactive
9,O=S(=O)(c1cccc(F)c1)N1CC[C@@H]2[C@H]1c1cc(-c3cccc(F)c3)ccc1N[C@@H]2CO,inactive
10,CN1c2ccc(-c3ccccc3)cc2[C@@H]2[C@@H](CCN2C(=O)CN2CCOCC2)[C@@H]1CO,inactive
11,Cc1ccc(C(O)c2ncc(-c3cccc4ccccc34)[nH]2)cc1F (stereo not given),inactive
12,CO[C@H]1CN(C)C(=O)c2cc(NC(=O)Nc3ccc(Cl)c(Cl)c3)ccc2OC[C@@H](C)NC[C@@H]1C,inactive
13,CSc1ccccc1C(=O)C1CCCN(C(=O)CCc2cccnc2)C1 (stereo not given),inactive
14,COc1ccccc1N(CC(=O)N(CC(C)C)CC(C)C)S(=O)(=O)c1cccs1,inactive
15,COc1ncccc1C(=O)NC1CCCc2c1cnn2-c1ccc(C)c(C)c1 (stereo not given),inactive
16,O=S(=O)(c1ccccc1F)N1CC[C@H]2[C@H](CO)Nc3ccc(-c4cccc(F)c4)cc3[C@H]21,inactive
17,C[C@@H]1CN([C@@H](C)CO)C(=O)c2cc(-c3ccccc3)cnc2O[C@@H]1CN(C)Cc1ccccc1,inactive
18,COCC(=O)Nc1ccc2c(c1)C(=O)N(C)[C@H]1CC[C@@H](CC(=O)NCc3ccccc3Cl)O[C@H]1CO2,inactive

row,Compound,outcome
1,O=C(c1cccnc1)N1C[C@H]2[C@@H](c3ccccc31)[C@@H](CO)N2CC1CCCC1,inactive
2,CCCCOc1ccc(C(C)NC(=O)C2CCCN(S(=O)(=O)CCC)C2)cc1 (stereo not given),inactive
3,CC(C)Cc1nnc(NC(=O)CSc2nc(N)cc(=O)[nH]2)s1,inactive
4,C[C@H]1CN([C@@H](C)CO)C(=O)c2cccc(NC(=O)Nc3ccc(C(F)(F)F)cc3)c2O[C@H]1CN(C)C(=O)Nc1cccc2ccccc12,inactive
5,Cc1cccc(NC(=O)Nc2ccc(S(=O)(=O)Nc3onc(C)c3C)cc2)c1,inactive
6,O=C(NCc1ccccc1)c1ccc(-c2cn[nH]c2)c2ccoc12,inactive
7,O=C(NCCS(=O)(=O)N1CCN(c2ccc(F)cc2)CC1)c1ccc(Br)o1,inactive
8,COC(=O)C[C@H]1CC[C@H]2[C@H](COc3ccc(NC(=O)Cc4cccs4)cc3C(=O)N2C)O1,inactive
9,CO[C@H]1CN(C)C(=O)c2cc(NC(=O)Nc3ccc(Cl)c(Cl)c3)ccc2OC[C@@H](C)NC[C@H]1C,inactive
10,C[C@H](O)C#Cc1ccc2c(c1)O[C@H](CN(C)C)[C@H](C)CN([C@@H](C)CO)S2(=O)=O,inactive
11,O=C(CSc1nc2ncc(Cl)cc2[nH]1)c1c[nH]c2ccccc12,inactive
12,C=CCC[C@H](Cc1ccc(F)cc1)C(=O)OC[C@H](Cc1c[nH]c2ccccc12)NC(=O)[C@@H](CC=C)CC(=O)N[C@@H](CO)Cc1ccccc1,inactive
13,O=S(=O)(c1ccccc1F)N1CC[C@@H]2[C@H](CO)Nc3ccc(-c4cccc(F)c4)cc3[C@@H]21,inactive
14,CO[C@H]1CN(C)C(=O)c2cc(NC(C)=O)ccc2OC[C@@H](C)N(C(=O)CN2CCOCC2)C[C@H]1C,inactive
15,N#C[C@@H]1[C@@H](c2ccccc2C2=CCCCC2)[C@@H](CO)N1S(=O)(=O)c1ccccc1,inactive
16,COc1ccc(-c2oc3ncnc(NCCCN4CCOCC4)c3c2-c2ccc(OC)cc2)cc1,inactive
17,CCOc1cccc(C(=O)Nc2ccc(N(CC)CC)cc2)c1,inactive
